# Data: PubChem BioAssay AID449 (The Scripps Research Institute Molecular Screening Center, 2006)
# Out of some 56,000 compounds screened, about 320 (0.57%) were called active.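 Rule for the calls: active = activation above a cutoff set at the mean activation of all tested compounds plus 3 SD (cut at about 54% in these data); inactive = the rest, inconclusive results apart.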 Many of the other results were omitted from the sample, so actives are more common in it than they were.
# Biological target: Sphingosine 1-phosphate receptor 1 (Homo sapiens) (UniProt P21453)
# Sequence (P21453 whole entry, looked up): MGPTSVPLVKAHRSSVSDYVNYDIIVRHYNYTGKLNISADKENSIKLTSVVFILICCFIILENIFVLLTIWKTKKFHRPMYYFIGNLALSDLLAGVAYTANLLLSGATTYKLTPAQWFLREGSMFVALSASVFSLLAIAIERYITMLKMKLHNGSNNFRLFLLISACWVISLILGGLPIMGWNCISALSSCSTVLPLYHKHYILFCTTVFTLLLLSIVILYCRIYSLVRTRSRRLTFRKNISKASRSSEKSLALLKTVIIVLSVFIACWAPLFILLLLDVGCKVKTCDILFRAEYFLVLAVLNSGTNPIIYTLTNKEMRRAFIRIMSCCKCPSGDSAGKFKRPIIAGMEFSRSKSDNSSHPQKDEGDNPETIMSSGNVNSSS
# Assay: S1P1 agonists and agonism potentiators, primary screen, cell-based, primary and confirmation screens, CRE-bla reporter (AID 449);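 note: forskolin at 4 µM as EC80 and the EC20 agonist is SEW2871; 100% = SEW2871 at its EC100 plus forskolin at EC80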
# Conditions: S1P1 CRE-bla cells, forskolin, beta-lactamase FRET, potentiator mode, at 9.5 µM, stronger effect = higher value, 100% = saturating reference agonist, 0% = basal, S1P1 agonist co-added at EC20, 2 nM
# [1] = measured here: confirmation screen, triplicate average
SMILES,activation,activation [1] [%]
c1ccc2c(c1)OCC(CNc1ncnc3nc[nH]c13)O2 (centres undefined),23.9% (inactive),
COC(=O)c1ccc(S(=O)(=O)c2ccc(C(=O)OC)s2)s1,1.7% (inactive),
O=C(NCCN1C(=O)C2C3C=CC(C3)C2C1=O)Nc1ccccn1 (centres undefined),1.7% (inactive),
COCCCn1c2nc3ccccc3nc2c2c(=O)n(Cc3ccc(Cl)cc3)c(C)nc21,6% (inactive),
CCOc1cc(/C=N/n2cnnc2)c(Br)cc1O,-9.1% (inactive),
O=P(O)(CN1CCCCC1)CN1CCCCC1,-3% (inactive),
COc1ccc(CCNC(=O)CCn2c(=O)oc3ccccc32)cc1OC,-30% (inactive),
CCCC(=O)N1c2ccccc2NC2=C(C(=O)CCC2)C1c1ccc(F)cc1 (centres undefined),-9.6% (inactive),
O=C(c1cc(-c2ccccc2O)on1)N1CCCC1,-19% (inactive),
Cc1ccccc1OCC(=O)Nc1ccc(N2CCN(C(=O)C(C)C)CC2)c(Cl)c1,92.5% (active),68.2
CCCOc1ccc(-c2nc(N)n[nH]2)cc1,5.2% (inactive),
CN1CCN(c2cc(=O)n(-c3ccc(Cl)cc3)c(=O)[nH]2)CC1,-1.5% (inactive),
CC(C)Oc1ccc(C(=O)Nc2cc(=O)n(C)c(=O)n2C)cc1,-4.5% (inactive),
Cc1ccc(-c2nc(COC(=O)c3c(C)noc3C)cs2)cc1,85.3% (active),98.2
COc1ccc(-n2nc3c(c2NC(=O)Cc2cccc(C)c2)CS(=O)C3)cc1 (centres undefined),-1.3% (inactive),
Cc1ccc(S(=O)(=O)C2(S(=O)(=O)c3ccc(C)cc3)CCCC2)cc1,-19.8% (inactive),
COc1ccc(-c2nnc(SCC(=O)c3cccs3)o2)c(OC)c1,8.5% (inactive),
C=C(C)Cn1c(N2CCCC2)nc2c1c(=O)[nH]c(=O)n2C,-3.8% (inactive),
CC(C)Cc1cc(C(=O)NCCc2ccccc2)no1,20.9% (inactive),
COc1ccc(CCNC(=O)CN2CCC(n3nnc4cc(F)ccc43)CC2)cc1OC,-19.7% (inactive),
CCOC(=O)C1CCCN(C(=O)C2CCN(c3nnc(-n4cccc4)s3)CC2)C1 (centres undefined),-27.3% (inactive),
O=S(N1CCCCCC1)C12CC3CC(CC(C3)C1)C2 (centres undefined),-13.3% (inactive),
CCC(C(=O)Nc1ncccn1)(C(F)(F)F)C(F)(F)F,-4.8% (inactive),
Cc1c2cn[nH]c(=O)c2c(C)n1Cc1ccc(F)cc1,-6.4% (inactive),
Cn1c(=O)c2c(nc(SCCNS(=O)(=O)c3ccccc3)n2C)n(C)c1=O,-18.9% (inactive),

SMILES,activation,activation [1] [%]
COC(=O)c1sc(NC(=O)c2csc3c2CCCC3)nc1C,8.7% (inactive),
COc1ccccc1-n1c(CNC(=O)c2ccccc2)nnc1SCC(=O)Nc1nnc(C)s1,-0.9% (inactive),
CCN(Cc1cc2cc(C)ccc2[nH]c1=O)S(=O)(=O)c1ccccc1,26.9% (inactive),
c1ccc(-n2ncc3c2ncn2c(CSc4nc5ccccc5s4)nnc32)cc1,-7.8% (inactive),
CSc1nnc(CNC(=O)c2ccccc2)n1-c1ccc(F)cc1,-11.1% (inactive),
O=C(CCCOc1ccccc1)Nc1cccc(C(=O)O)c1,2.3% (inactive),
O=C(c1cccs1)N1CCN(Cc2ccc3c(c2)OCO3)CC1,1.7% (inactive),
COc1ccc(-c2c(C)nn3c(N4CCC(C(=O)N5CCCCC5)CC4)cc(C)nc23)cc1OC,-7.7% (inactive),
CCc1ccc(N(CC)c2ncnc3nc[nH]c23)cc1,56.5% (active),57.4
Cc1cccc(CC(=O)Nc2c3c(nn2-c2cccc(Cl)c2)CS(=O)C3)c1 (centres undefined),26.1% (inactive),
Cc1cc(C)nc(NC(=O)Nc2ccccc2C(F)(F)F)n1,-24.3% (inactive),
Cc1ccnc(SCCn2c(N(C)Cc3ccccc3)nc3c2c(=O)n(C)c(=O)n3C)n1,-31.4% (inactive),
CS(=O)(=O)N(Cc1nc2sc3c(c2c(=O)[nH]1)CCCC3)C1CCCCC1,-3.8% (inactive),
Fc1ccc(Br)cc1/C=N/n1cnnc1,-20% (inactive),
Fc1ccc2[nH]c3c(N4CCSCC4)ncnc3c2c1,73% (active),103
CCOc1ccc(NC(=O)CSc2nc3c(c(=O)n2-c2ccccc2OC)SCC3)cc1,-5.9% (inactive),
CC12COC3(C(=O)Nc4ccc(Cl)cn4)CC1CCC32C (centres undefined),-10.8% (inactive),
CSCCC(NC(=O)c1ccc(=O)n(C)n1)c1nc2ccccc2[nH]1 (centres undefined),-17.6% (inactive),
NC(=O)c1ccsc1NC(=O)c1ccco1,1% (inactive),
O=C(Cc1cccs1)N1CCCC(c2nc(-c3ccc(S(=O)(=O)N4CCCC4)cc3)no2)C1 (centres undefined),18.8% (inactive),
CCOC(=O)c1sc(/N=C/Nc2nc(C)c(C(=O)OCC)s2)nc1C,11.8% (inactive),
COc1cccc(C2/C(=C(/O)c3ccc(F)cc3)C(=O)C(=O)N2CCN(C)C)c1 (centres undefined),-5.8% (inactive),
O=c1c2[nH]c3ccc(Cl)cc3c2ncn1Cc1ccccn1,-22.3% (inactive),
O=C(c1cc(-c2ccc(O)cc2)on1)N1CCCc2ccccc21,15.4% (inactive),
O=C(NC1CCN(Cc2ccccc2)CC1)c1ccccc1F,-25.4% (inactive),

SMILES,activation,activation [1] [%]
Cc1cc(Cl)ccc1N1C(=O)CC(SCCC(=O)O)C1=O (centres undefined),15% (inactive),
N#CCCN1CCN(S(=O)(=O)c2ccc(S(=O)(=O)NC3CCCCC3)cc2)CC1,-9% (inactive),
CCOC(=O)C1Cn2c(nc3c(c2=O)C(C)(CC)Cc2ccccc2-3)S1 (centres undefined),-35.4% (inactive),
COc1ccc(OC)c(C(=O)c2coc3ccc(OC)cc23)c1,7.5% (inactive),
COc1ccc(CC(=O)n2nc(-c3cccnc3)nc2N)cc1,2.4% (inactive),
COc1ccc(OC)c2c1sc(=NC(=O)CN1C(=O)CCC1=O)n2C,-15.9% (inactive),
O=C(c1cccc(C(=O)N2CCN(c3ccc(F)cc3)CC2)c1)N1CCN(c2ccc(F)cc2)CC1,46% (inactive),
CCOC(=O)N1CCN(C(=O)C2CCN(c3ncnc4c3sc3cccc(F)c34)CC2)CC1,96.6% (active),78.6
COC(=O)C(C)n1cnc2c(nnn2-c2cccc(Cl)c2)c1=O (centres undefined),-14.1% (inactive),
Cc1cc(C(=O)N2CCN(c3ccccn3)CC2)c(C)o1,-7.8% (inactive),
O=C(CN1CCOc2ccccc21)N1CCC(Cc2ccccc2)CC1,6% (inactive),
Fc1ccc2[nH]c3c(N4CCN(Cc5ccc6c(c5)OCO6)CC4)ncnc3c2c1,106% (active),116
COc1ccc(OC)c2sc(NC(=O)C3COc4ccccc4O3)nc12 (centres undefined),-1.3% (inactive),
CC(NC(=O)c1ccc(Cl)cc1)C(=O)N1CCCCC1 (centres undefined),-2% (inactive),
Cc1cc(/C=N/n2cnnc2)c(C)n1-c1cccc(C(=O)O)c1,-16.1% (inactive),
CCOC(=O)CSC1=C(C#N)C(c2ccco2)C(C(=O)OCc2ccccc2)=C(C)N1 (centres undefined),11.9% (inactive),
O=C(Cn1cnc2c(cnn2-c2ccc(F)cc2)c1=O)NCCc1ccccc1,-3.5% (inactive),
CNC(=O)c1c(NC(=O)c2ccc(S(=O)(=O)N3CCOCC3)cc2)sc2c1CCC2,-19.6% (inactive),
Cc1ccc(C2c3c(oc4ccc(C)cc4c3=O)C(=O)N2CCCN2CCOCC2)cc1 (centres undefined),3.6% (inactive),
CC(=O)N1CCN(C(=O)c2cccc(S(=O)(=O)Nc3ccc(C)cc3)c2)CC1,-12.2% (inactive),
COc1nc(NCc2ccc(Cl)cc2)nc(OC)n1,-7.3% (inactive),
COc1ccc(CCNc2ncnc3nc[nH]c23)cc1OC,-11.4% (inactive),
COC(=O)c1c(NC(=O)CCN2CCOCC2)sc2c1CCCC2,-4.7% (inactive),
O=c1c2ccccc2oc2nc3n(c(=O)c12)CCCS3,-24.6% (inactive),
COc1ccc(-n2c(C)cc(C(=O)CSc3nnc(-c4cccs4)o3)c2C)cc1,114% (active),111

SMILES,activation,activation [1] [%]
CN1CCN(c2ccc(NC(=O)COc3ccc(Cl)cc3Cl)cc2)CC1,-9.3% (inactive),
CCOC(=O)C1CCCN(C(=O)Cn2ncc3c(=O)oc4ccc(C)cc4c32)C1 (centres undefined),-8.1% (inactive),
Cc1ccc(-n2ncc3c(N4CCN(c5ccc(F)cc5)CC4)ncnc32)c(C)c1,-9.5% (inactive),
COc1ccc(C(=O)Nc2nncs2)c(OC)c1,-24% (inactive),
Cn1cc(S(=O)(=O)N2CCC(Cc3ccccc3)CC2)c(=O)n(C)c1=O,-8.3% (inactive),
CCc1ccccc1NC(=O)c1cccs1,-18.1% (inactive),
COc1cc(=O)[nH]c(=O)n1C(=O)Cc1ccccc1,-7.8% (inactive),
CCCOC(=O)c1cc2ccccc2oc1=O,-2.5% (inactive),
CCCn1c(O)c(CN2CCCC(C)C2)c(C)c(C#N)c1=O (centres undefined),1% (inactive),
COc1ccc(-c2noc(-c3cccc(OC)c3OC)n2)cc1OC,84.3% (active),77.6
CC(C)(C)NC(=O)C(c1ccco1)N(Cc1ccc2c(c1)OCO2)C(=O)Cn1nnc2ccccc21 (centres undefined),11.2% (inactive),
CCCCn1c(CCCNC(=O)CC)nc2ccccc21,-7% (inactive),
CCn1c(=O)cc(O)c2ccccc21,-26.6% (inactive),
O=C(COc1ccc(Cl)cc1)Nc1ccccc1CO,0% (inactive),
O=C(CSCc1cccs1)N1CCCC1,-22.9% (inactive),
O=C(c1cccs1)N1CCCC(c2nc(-c3ccc(F)cc3)no2)C1 (centres undefined),22.8% (inactive),
CC(C)OCCCNc1ncnc2c1[nH]c1ccc(F)cc12,91.1% (active),110
CN(C)c1ccnc2sc3c(=O)n(Cc4ccccc4)cnc3c12,75.3% (active),84.4
CCC(CC)c1nnc(NS(=O)(=O)Cc2ccccc2)s1,-23.9% (inactive),
Cn1c(=O)[nH]c(=O)c2c1nc(CN1CCN(c3ccccc3F)CC1)n2CCc1ccccc1,-6.4% (inactive),
O=C(CCN1C(=O)COc2ccccc21)NCCCN1CCN(c2ccc(F)cc2)CC1,-29.7% (inactive),
O=C(O)CN(Cc1ccco1)S(=O)(=O)c1ccccc1,-18.7% (inactive),
Cc1noc(C)c1C(=O)OCC(=O)/C=C1\N(C)c2ccccc2C1(C)C,-18.5% (inactive),
Cc1ccc(Cn2c(NC(=O)c3ccco3)nc3ccccc32)cc1,-7.4% (inactive),
